Compound: Nc1ncnc2c1ncn2[C@@H]1O[C@H](COP(=O)(O)OP(=O)(O)OP(=O)(O)O)[C@@H](O)[C@H]1O [adenosine 5'-triphosphate]
Experiment: log2 fold change of tryptic peptide abundance, ligand vs vehicle (limited proteolysis) (log2 ratio); higher = more trypsin-susceptible (destabilized)
Details: ligand concentration: 5 mM; sample: E. coli desalted lysate; replicate design: treated before aliquoting
Protocol: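 HT-PELSA: desalted E. coli K-12 BW25113 lysate (with 12 mM MgCl2) incubated with 5 mM ATP (pH 7) or water for 30 min at 25 C, then a 4 min trypsin pulse at 22 C. Peptides were quantified by DIA-MS (4 replicates). Value is the peptide log2 fold change (treated/control); negative = stabilized. Scale: negative = ligand-stabilized region.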
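Further: lysate desalted by size exclusion to strip endogenous ATP, peptide intensities built from DIA-NN precursor signals, and peptides missing any value discarded before comparison.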

UniProt P29013, sequence (P29013 whole entry): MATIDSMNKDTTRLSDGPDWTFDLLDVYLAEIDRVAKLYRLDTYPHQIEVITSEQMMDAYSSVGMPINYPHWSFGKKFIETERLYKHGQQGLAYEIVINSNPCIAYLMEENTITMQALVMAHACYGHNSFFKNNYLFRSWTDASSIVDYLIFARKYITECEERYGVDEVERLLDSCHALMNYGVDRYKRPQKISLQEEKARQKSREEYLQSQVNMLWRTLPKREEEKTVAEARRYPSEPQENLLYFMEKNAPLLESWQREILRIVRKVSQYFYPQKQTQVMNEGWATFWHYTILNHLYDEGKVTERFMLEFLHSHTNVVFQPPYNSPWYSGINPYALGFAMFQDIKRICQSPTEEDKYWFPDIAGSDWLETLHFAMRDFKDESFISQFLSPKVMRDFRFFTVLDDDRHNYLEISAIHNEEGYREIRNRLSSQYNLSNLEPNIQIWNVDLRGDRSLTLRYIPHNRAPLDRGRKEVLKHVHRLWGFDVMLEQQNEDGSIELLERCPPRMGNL
UniProt P32053, sequence (P32053 whole entry): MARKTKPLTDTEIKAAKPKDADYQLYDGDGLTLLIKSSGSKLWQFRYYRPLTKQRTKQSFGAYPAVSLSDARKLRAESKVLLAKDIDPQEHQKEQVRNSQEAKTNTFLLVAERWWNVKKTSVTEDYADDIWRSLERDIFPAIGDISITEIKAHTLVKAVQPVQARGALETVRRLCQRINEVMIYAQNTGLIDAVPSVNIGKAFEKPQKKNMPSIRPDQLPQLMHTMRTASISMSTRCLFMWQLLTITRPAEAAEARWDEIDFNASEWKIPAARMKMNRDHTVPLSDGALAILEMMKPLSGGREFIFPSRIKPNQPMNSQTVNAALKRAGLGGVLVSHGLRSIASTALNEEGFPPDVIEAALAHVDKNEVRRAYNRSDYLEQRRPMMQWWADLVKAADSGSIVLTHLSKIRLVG
UniProt P46859, sequence (P46859 whole entry): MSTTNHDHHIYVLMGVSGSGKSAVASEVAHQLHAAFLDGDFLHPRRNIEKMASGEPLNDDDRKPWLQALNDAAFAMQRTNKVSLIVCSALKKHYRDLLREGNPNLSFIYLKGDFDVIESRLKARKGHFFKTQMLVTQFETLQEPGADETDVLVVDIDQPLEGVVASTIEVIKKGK
UniProt P77615, sequence (P77615 whole entry): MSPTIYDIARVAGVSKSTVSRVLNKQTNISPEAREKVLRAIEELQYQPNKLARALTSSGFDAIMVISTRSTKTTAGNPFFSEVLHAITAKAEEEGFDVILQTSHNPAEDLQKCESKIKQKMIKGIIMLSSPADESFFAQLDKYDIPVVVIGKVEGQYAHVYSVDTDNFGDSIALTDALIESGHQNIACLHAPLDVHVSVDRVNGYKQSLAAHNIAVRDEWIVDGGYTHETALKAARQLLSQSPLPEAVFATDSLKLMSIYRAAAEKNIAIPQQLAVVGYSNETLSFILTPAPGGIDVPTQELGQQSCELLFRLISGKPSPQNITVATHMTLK
UniProt P08401, sequence (P08401 whole entry): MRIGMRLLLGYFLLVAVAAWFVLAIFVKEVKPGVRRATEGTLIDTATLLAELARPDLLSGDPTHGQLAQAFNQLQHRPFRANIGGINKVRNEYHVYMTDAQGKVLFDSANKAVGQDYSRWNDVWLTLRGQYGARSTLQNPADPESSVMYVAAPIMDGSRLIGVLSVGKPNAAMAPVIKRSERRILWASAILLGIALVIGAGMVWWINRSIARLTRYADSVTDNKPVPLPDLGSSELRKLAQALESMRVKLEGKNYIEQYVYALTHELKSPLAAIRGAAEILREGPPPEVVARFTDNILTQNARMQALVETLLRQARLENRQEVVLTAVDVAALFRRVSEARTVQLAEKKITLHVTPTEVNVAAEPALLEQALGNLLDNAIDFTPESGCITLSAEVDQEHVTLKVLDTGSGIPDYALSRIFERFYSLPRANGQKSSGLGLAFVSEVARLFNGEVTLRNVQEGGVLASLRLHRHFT
UniProt P42593, sequence (P42593 whole entry): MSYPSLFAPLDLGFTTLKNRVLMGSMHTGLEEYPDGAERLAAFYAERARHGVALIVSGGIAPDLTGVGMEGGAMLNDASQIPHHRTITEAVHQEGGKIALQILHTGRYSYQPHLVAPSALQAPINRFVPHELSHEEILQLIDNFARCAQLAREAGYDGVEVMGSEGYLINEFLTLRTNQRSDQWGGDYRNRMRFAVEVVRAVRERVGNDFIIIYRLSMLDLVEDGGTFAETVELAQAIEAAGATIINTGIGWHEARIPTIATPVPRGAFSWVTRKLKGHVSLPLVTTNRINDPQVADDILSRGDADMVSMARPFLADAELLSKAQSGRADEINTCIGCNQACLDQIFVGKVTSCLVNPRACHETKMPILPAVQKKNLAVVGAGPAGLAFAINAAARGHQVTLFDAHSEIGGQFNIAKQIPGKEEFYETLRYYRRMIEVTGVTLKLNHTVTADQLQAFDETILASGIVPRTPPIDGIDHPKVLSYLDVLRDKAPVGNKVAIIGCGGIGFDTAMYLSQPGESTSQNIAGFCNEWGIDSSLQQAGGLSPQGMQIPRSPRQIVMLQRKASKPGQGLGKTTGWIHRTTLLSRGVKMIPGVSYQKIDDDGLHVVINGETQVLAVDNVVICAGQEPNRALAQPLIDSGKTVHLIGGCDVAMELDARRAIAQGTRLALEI
UniProt P42589, sequence (P42589 whole entry): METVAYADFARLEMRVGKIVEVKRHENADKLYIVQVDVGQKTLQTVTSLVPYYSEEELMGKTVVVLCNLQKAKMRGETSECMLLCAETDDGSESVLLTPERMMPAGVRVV
UniProt P36928, sequence (P36928 whole entry): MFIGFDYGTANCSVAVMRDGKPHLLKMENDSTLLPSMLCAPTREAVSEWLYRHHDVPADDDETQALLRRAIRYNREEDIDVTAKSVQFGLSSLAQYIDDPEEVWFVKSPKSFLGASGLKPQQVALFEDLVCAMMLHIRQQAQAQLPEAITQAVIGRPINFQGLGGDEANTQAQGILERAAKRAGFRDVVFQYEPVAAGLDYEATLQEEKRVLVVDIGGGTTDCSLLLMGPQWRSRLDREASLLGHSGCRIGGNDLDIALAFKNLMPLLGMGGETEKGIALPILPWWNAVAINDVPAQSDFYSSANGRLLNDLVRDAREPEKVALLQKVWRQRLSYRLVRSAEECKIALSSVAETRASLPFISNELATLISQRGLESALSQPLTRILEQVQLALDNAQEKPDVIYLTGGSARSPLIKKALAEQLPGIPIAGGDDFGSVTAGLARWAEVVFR
UniProt P05719, sequence (P05719 whole entry): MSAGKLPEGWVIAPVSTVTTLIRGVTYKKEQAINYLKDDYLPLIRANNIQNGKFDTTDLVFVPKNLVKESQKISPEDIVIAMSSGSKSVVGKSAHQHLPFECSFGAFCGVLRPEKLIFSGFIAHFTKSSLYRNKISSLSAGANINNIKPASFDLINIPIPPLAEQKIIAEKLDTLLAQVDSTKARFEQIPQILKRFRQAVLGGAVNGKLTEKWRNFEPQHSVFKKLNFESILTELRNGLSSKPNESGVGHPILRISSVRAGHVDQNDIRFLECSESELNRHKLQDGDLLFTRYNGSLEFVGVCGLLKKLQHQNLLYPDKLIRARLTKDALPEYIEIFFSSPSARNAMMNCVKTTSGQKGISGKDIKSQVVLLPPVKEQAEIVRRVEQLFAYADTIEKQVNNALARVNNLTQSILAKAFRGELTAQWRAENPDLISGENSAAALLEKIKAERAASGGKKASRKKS
UniProt P15082, sequence (P15082 whole entry): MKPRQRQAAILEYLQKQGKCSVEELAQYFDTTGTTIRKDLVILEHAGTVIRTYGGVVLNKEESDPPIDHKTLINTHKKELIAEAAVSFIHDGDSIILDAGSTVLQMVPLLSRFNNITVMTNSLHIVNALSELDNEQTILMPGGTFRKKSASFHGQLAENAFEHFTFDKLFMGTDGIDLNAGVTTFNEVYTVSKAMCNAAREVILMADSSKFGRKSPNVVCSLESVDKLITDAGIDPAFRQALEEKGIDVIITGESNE
UniProt P0ADP0, sequence (P0ADP0 whole entry): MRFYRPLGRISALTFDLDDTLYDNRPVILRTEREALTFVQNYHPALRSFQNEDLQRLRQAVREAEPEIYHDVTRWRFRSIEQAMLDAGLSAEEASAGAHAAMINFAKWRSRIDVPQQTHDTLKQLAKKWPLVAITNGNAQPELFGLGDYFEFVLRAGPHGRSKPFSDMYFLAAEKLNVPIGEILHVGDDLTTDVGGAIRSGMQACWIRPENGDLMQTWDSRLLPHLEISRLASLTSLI
UniProt P37648, sequence (P37648 whole entry): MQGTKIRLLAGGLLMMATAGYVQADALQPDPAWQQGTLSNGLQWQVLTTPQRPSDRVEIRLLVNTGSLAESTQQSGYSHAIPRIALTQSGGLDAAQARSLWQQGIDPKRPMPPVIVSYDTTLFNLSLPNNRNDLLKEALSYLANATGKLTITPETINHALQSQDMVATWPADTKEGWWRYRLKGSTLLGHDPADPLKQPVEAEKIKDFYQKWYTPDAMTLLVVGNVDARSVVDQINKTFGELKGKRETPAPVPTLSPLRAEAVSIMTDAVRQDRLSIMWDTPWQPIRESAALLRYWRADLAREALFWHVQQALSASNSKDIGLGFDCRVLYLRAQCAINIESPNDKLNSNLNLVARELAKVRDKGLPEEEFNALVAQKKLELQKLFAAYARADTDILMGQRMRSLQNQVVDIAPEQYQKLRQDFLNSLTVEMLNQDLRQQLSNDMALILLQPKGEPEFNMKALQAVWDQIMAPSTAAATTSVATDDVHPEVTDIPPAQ
UniProt P27240, sequence (P27240 whole entry): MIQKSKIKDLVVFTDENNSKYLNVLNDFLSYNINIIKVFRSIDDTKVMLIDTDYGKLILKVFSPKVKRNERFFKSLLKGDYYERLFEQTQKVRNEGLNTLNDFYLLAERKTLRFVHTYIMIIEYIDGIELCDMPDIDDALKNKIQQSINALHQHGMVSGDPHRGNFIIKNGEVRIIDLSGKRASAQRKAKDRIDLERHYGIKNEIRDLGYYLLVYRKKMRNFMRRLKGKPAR

Target	log2 fold change
UniProt P00954 (peptide sequence: QHLELSR, peptide start residue: 152)	-0.982
UniProt P00946 (peptide sequence: FEAKPANQLLTQPVK, peptide start residue: 293)	-0.633
UniProt P32053 (peptide sequence: AFEKPQKK, peptide start residue: 202)	-0.721
UniProt P56580 (peptide sequence: KIVYITAGTRPAIVDK, peptide start residue: 26)	1.13
UniProt P76116 (peptide sequence: NEAYVTHR, peptide start residue: 284)	-0.872
UniProt P42589 (peptide sequence: TVVVLCNLQK, peptide start residue: 62)	-0.415
UniProt P00582 (peptide sequence: QLNIPRK, peptide start residue: 776)	-3.24
UniProt P77615 (peptide sequence: AIEELQYQPNKLAR, peptide start residue: 40)	0.358
UniProt P06966 (peptide sequence: ISHVSVSQWER, peptide start residue: 32)	-1
UniProt P30178 (peptide sequence: QMGSEEQEAK, peptide start residue: 22)	-1.15
UniProt P30750 (peptide sequence: TVFGNVALPLELDNTPKDEVKR, peptide start residue: 98)	0.668
UniProt P77376 (peptide sequence: VGLIGYGYASK, peptide start residue: 7)	-1.01
UniProt P42593 (peptide sequence: MIEVTGVTLK, peptide start residue: 435)	-1.15
UniProt P46859 (peptide sequence: GDFDVIESR, peptide start residue: 112)	-0.658
UniProt P77395 (peptide sequence: RQLYALLY, peptide start residue: 277)	0.6
UniProt P27240 (peptide sequence: IKDLVVFTDENNSK, peptide start residue: 7)	-0.431
UniProt P77536 (peptide sequence: MVDELGHWEEWRDR, peptide start residue: 41)	-0.517
UniProt P23862 (peptide sequence: KRIQHQDFER, peptide start residue: 111)	1.03
UniProt P28631 (peptide sequence: YLLCQQPQGHK, peptide start residue: 47)	-0.546
UniProt P23857 (peptide sequence: ERIATAVPDKNDTVK, peptide start residue: 50)	0.323

Target	log2 fold change
UniProt P45523 (peptide sequence: GTLIDGKEFDNSYTR, peptide start residue: 173)	0.527
UniProt P27298 (peptide sequence: DGDHYATLNTAQK, peptide start residue: 115)	1.13
UniProt P0AB96 (peptide sequence: LCRPSEVVLEILPDAQK, peptide start residue: 105)	0.492
UniProt P21420 (peptide sequence: HYFSSNDADDGDTTYAR, peptide start residue: 44)	-0.336
UniProt P30864 (peptide sequence: KIIASPDYISR, peptide start residue: 165)	1.32
UniProt P0ADP0 (peptide sequence: EALTFVQNYHPALR, peptide start residue: 34)	0.493
UniProt P15082 (peptide sequence: QRQAAILEYLQK, peptide start residue: 5)	2.18
UniProt P21893 (peptide sequence: DCNFPSK, peptide start residue: 181)	-0.813
UniProt P08401 (peptide sequence: NVQEGGVLASLR, peptide start residue: 457)	0.651
UniProt P76594 (peptide sequence: SEVQGVMLYLR, peptide start residue: 533)	-2.33
UniProt P77252 (peptide sequence: DEPLTLLK, peptide start residue: 148)	0.328
UniProt P24203 (peptide sequence: ILLTKTDVAGEAEKLHER, peptide start residue: 155)	1.26
UniProt P11557 (peptide sequence: AVSTLPADVQAK, peptide start residue: 402)	0.435
UniProt P76506 (peptide sequence: SDPLEGFNR, peptide start residue: 29)	0.294
UniProt P64602 (peptide sequence: GITCIDLSR, peptide start residue: 38)	0.802
UniProt P05719 (peptide sequence: FDTTDLVFVPK, peptide start residue: 54)	-0.655
UniProt P36928 (peptide sequence: EAVSEWLYR, peptide start residue: 44)	0.728
UniProt P37648 (peptide sequence: DKGLPEEEFNALVAQK, peptide start residue: 363)	0.498
UniProt P02359 (peptide sequence: FVNILMVDGK, peptide start residue: 26)	0.921
UniProt P29013 (peptide sequence: SREEYLQSQVNMLWR, peptide start residue: 204)	-0.636

Reference: the supplement of paper PMC12819154, “High-throughput peptide-centric local stability assay extends protein–ligand identification to membrane proteins, tissues and bacteria” (Nature Structural & Molecular Biology, 2025)
